The source of these data is PubChem BioAssay AID372 (MTDP, 2006).

Hit rate of the full screen: of about 100,000 compounds, about 770 (0.77%) were called active. The entries come from a sample that favours actives as a whole. Unmarked numbers belong to inactive results. No stated cut-off is given here; in the data, active means inhibition above about 50%; inactive means the rest.

The target of the assay is Gag-Pol polyprotein (Human immunodeficiency virus type 1 group M subtype B (isolate HXB2)) (UniProt P04585). The assay is described as follows: RNase H inhibition, HIV 1 Gag Pol polyprotein, FRET biochemical assay, screening (AID 372). Conditions: HIV-1 RT RNase H, FRET RNA/DNA substrate fluorescence; at 10 µM; hits give high values.
As for `COc1cc(/C=C/C(=O)c2c(-c3ccccc3)c3cc(Cl)ccc3[nH]c2=O)cc(Br)c1OC`, the inhibition is 26%. As to `CCOc1ccc(NC(=O)c2c(N)sc(-c3ccccc3)c2C)cc1`, the inhibition was 23%. As to `O=C1/C(=C\c2ccc(O)cc2)SC(=S)N1c1ccc(Cl)cc1`, the inhibition was 36%. In the case of `CCOc1cccc2c1N(C(=O)c1ccccc1)C(C)(C)C(=S)C2=C1SC(C(=O)OC)=C(C(=O)OC)S1` it was 45%. To `CC(=O)n1ccc(C(=O)Nc2ccc(Cl)c(Cl)c2)n1` belongs 2%; to `CC(=O)c1cccc(NC(=O)C2CCCCC2)c1`, 0%; to `Cc1ccc2oc(-c3ccc(NC(=O)c4ccc(C)c(C)c4)cc3)nc2c1`, 20%. `Cc1ccc2cccc(OS(=O)(=O)c3ccccc3C)c2n1`: the inhibition is 58% (active). For the compound `Cc1ccc(S(=O)(=O)/N=C2/C=C(N3CCOCC3)C(=O)c3ccccc32)cc1`, the inhibition was 5%. For `COc1cc(OC)cc(C(=O)Nc2ccc3oc(-c4ccc(Br)cc4)nc3c2)c1`, the inhibition is 27%. `CCOc1ccc(OCCOCCOc2ccccc2Cl)cc1`: the inhibition was 8%. To `CCc1c(C)sc(NC(=O)c2ccc(OC)c(OC)c2)c1C(=O)OC` belongs 16%; to `O=C(Nc1nc2ccc3ccccc3c2s1)c1ccc(C(=O)c2ccccc2)cc1`, 18%; to `COc1cccc(-c2csc(/C(C#N)=C\Nc3cc(OC)c(Cl)cc3OC)n2)c1`, 16%. With `COc1ccc(N2N=C(c3ccc(C)cc3)CC2c2cccs2)cc1` (stereo unspecified), the inhibition was 6%. To `COc1ccc(-c2nc3cc(NC(=O)c4ccc(F)cc4)ccc3o2)cc1Cl` belongs 13%; to `Cc1ccc2c(c1)N(C(=O)CN1C(=O)c3ccccc3C1=O)C(C)(C)c1ssc(=S)c1-2`, 10%; to `O=C(N/N=C/c1ccc(O)c(O)c1)c1ccc([N+](=O)[O-])cc1`, 51% (active). Regarding `O=C(Nc1ccc(OC(F)(F)F)cc1)c1cccc(OCc2ccccc2)c1`, the inhibition is 0%.

Regarding `COc1ccc(OC)c(/C=C2\SC(N3CCCCCC3)=NC2=O)c1`, the inhibition is 11%. `COc1ccc(C=NN2CCN(Cc3ccccc3Cl)CC2)c(OC)c1`: the inhibition was 6%. In the case of `CC1(C)NC(=O)N(CC(O)COc2cccc(OCC(O)CN3C(=O)NC(C)(C)C3=O)c2)C1=O` (stereo unspecified) it was 11%. In the case of `COc1ccc(CSCC(=O)N/N=C/c2c(Cl)cccc2Cl)cc1` it was 60% (active); in that of `N#C/C(=C/c1ccc(Sc2ccccc2)o1)c1nc2ccccc2[nH]1`, 15%. To `COc1cc([N+](=O)[O-])ccc1NC(=S)NC(=O)/C=C/c1ccccc1` belongs 12%; to `O=C(CN(c1ccc([N+](=O)[O-])cc1)S(=O)(=O)c1ccccc1)NC1CC2CCC1C2` (stereo unspecified), 13%; to `CCOC(=O)c1ccc2[nH]c(C)c(C/C=C(/C)Cl)c(=O)c2c1`, 0%.

For the compound `COc1cc(/C=C2/C(=O)NN(c3ccc(C)c(C)c3)C2=O)ccc1O`, the inhibition is 25%. For the compound `O=C(Nc1ccccc1I)c1ncn[nH]1`, the inhibition is 54% (active). To `Cc1ccc(NS(=O)(=O)c2cc(Cl)ccc2Cl)c(Br)c1` belongs 51% (active); to `Cc1cccc(C)c1NC(=S)NC(=O)c1ccc(Br)cc1`, 2%.
